Source: PubChem
ELG1 DNA repair – inhibitors of ELG1-dependent DNA repair in HEK293T cells | AID 504467 | HEK293T ELG1-luciferase reporter, luminescence, 16 h; DNA damage induced by 5-fluorouridine | Potency, µM (series often up to 46.1 µM), inactives show at the highest dose activity change, negative = inhibition, most hits filed as inhibitors | hit rate 2.3% among 330,000; also: potency is read from the fitted curve at half-maximal effect; % is scaled to controls: 0 for no effect and ±100 for the full control effect; nearly all actives have a fitted effect of over 55% in size
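HEK293T cells expressing luciferase-tagged ELG1 (2,000/well) received 5-Fluorouridine plus compound or DMSO for 16 hr at 37 °C. Luciferase was read by ONE-Glo luminescence after 30 min at room temperature.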
p53 reactivation – restores transcriptional activity of mutant p53. H1299 p53-A138V BP100-luciferase reporter, luminescence, 24 h. Potency, µM (doses to about 92.2 µM), inactives show at the top dose activity change, positive = activation, usual class: activators. hit rate 0.063% among 320,000. AID 504706; also: potency is read from the fitted curve at half-maximal effect; % of control where 0% means no effect; nearly all actives have a fitted effect of over 45% in size
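p53-null H1299 cells stably carrying temperature-sensitive p53-A138V and a BP100-luciferase reporter were pinned with compounds (4-point, 1:5 series) and held 24 hrs at 37 deg C. Luminescence was read 10 min after detection reagent.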
VP16 counter – counter-screen for ROR gamma inhibitors: Gal4-VP16 reporter. Drosophila S2 Gal4-VP16 UAS-luciferase, luminescence, 20 h. Potency, µM (titrated, usually from 53.6 µM), inactives show at the highest dose activity, negative = inhibition, actives largely listed as inhibitors. hit rate 3.5% among 310,000. AID 2546;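 also: Gal4-VP16 expression switched on by copper sulfate through the metallothionein promoter; potency is read from the fitted curve at half-maximal effect; % is scaled to controls: 0 for no effect and ±100 for the full control effect; nearly all actives have a fitted effect of over 50% in size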
Giardia kill – Giardia lamblia killing. Giardia lamblia trophozoite viability. activity change, % at 7.66 µM, hits read low. hit rate 0.15% among 340,000; in the data active = activity change below about -80%; inconclusive = between about -30% and that limit;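 also: parasites exposed to compound for two days anaerobically before the ATP read; % is scaled to controls: 0 for no effect and ±100 for the full control effect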
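Killing of trophozoites was scored by loss of ATP luminescence after a 48 hrs anaerobic exposure to compounds at 37 deg C, using 100 cells per well.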
BRCA1 expr act – increases BRCA1 expression | hit rate 1.1% among 380,000 | AID 624202 | Potency, µM (doses to about 46.1 µM), for the others: top-dose activation, most hits filed as activators | MCF7-BRCA1-FFLuc reporter, luminescence, 48 h; response scale: scaled: vehicle 0%, 10 µM genistein 100%; also: potency is read from the fitted curve at half-maximal effect; nearly all actives have a fitted effect of over 80% in size
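MCF7-BRCA1-FFLuc cells, 2000/well in phenol-red-free MEM, attached 2 h then treated 48 h at 37 C. Luciferase luminescence read 15 min after reagent; normalized to genistein maximum activation (10microM) and DMSO, concentration-response fitted.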
RORgamma inh – blocks mouse ROR gamma transcriptional activity; hit rate 5.4% among 310,000; P51450; Drosophila S2 Gal4-RORgamma UAS-luciferase reporter, 20 h; Potency, µM (top dose mostly 53.6 µM), for the others: at the highest dose activity change, negative = inhibition, usual class: inhibitors; also: potency is read from the fitted curve at half-maximal effect; % is scaled to controls: 0 for no effect and ±100 for the full control effect; nearly all actives have a fitted effect of over 60% in size
Target sequence (P51450 whole entry, looked up, the tested form may be a part): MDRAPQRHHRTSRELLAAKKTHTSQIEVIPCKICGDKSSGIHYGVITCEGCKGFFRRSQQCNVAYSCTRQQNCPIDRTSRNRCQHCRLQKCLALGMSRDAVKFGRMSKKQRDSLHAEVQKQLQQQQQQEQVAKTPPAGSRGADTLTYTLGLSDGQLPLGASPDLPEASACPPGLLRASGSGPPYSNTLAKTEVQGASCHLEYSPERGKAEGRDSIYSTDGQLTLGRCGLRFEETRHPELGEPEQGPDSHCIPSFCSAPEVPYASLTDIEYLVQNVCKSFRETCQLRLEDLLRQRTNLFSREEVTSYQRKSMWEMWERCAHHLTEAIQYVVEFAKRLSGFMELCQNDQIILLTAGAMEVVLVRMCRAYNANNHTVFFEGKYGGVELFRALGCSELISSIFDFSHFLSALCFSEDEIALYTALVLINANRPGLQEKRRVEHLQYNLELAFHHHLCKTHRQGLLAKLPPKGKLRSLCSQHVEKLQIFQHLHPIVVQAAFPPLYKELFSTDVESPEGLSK
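Schneider cells (Drosophila), stable Gal4 DBD–ROR gamma + UAS-luc; 1 hr cmpd preincubation; Cu2+ induction 700 uM final; 20 hr ambient; luminescence.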
Numbers without * were called inactive; ? = inconclusive; / = no result given; [ ] = another dose, or the depositor's remark. This is a sample that favours compounds with a hit; in the whole collection about 7.6% have one here. Unless noted, calls follow the shape of the dose curve; as a rule, active = well fitted curve in the direction sought with a large enough effect; inconclusive = small, poorly fitted or top-dose-only effect, or another doubt; inactive = no such curve, though single readings can be large; an effect the other way counts as inactive or inconclusive.

SMILES | ELG1 DNA repair | p53 reactivation | VP16 counter | Giardia kill | BRCA1 expr act | RORgamma inh
CCOC(=O)N=Nc1c(O)n(Cc2ccccc2)c2ccccc12 | -1.8% | -0.2% | -0.9% | -22.9 | 64.1% | ?
COc1ccc(-c2cc(C(=O)Nc3ccccc3N3CCOCC3)c3ccccc3n2)cc1OC | 11.6µM* | -4.2% | -0.7% | 8.8 | -42.5% | 24.9%
Cc1cc(Cl)ccc1OCC(=O)OCC(=O)Nc1ccc(Cl)cn1 | / | / | / | / | -0.5% | /
S=c1[nH]nc(COc2ccc(Cl)cc2)n1C1CCCCC1 | 1.8% | -5.9% | 0.794µM* | 13.4 | -0.2% | 1.12µM*
COc1cccc(C(=O)O/N=C(\N)Cc2ccc(Cl)cc2)c1 | 0.6% | 7.2% | 12.6µM* | 7.7 | -12.1% | -37.9%
Cc1ccc(NC(=O)c2ccccc2OCC(=O)Nc2ccccc2F)cc1S(=O)(=O)N(C)C | ? | 1.9% | / | -12.2 | -6.1% | /
Cc1[nH]c(=S)c(C#N)c(C)c1Cc1ccc(Cl)cc1Cl | ? | -1.7% | 20µM* | 2.6 | 0.1% | 3.16µM*
COc1ccc(N(CC(=O)Nc2ccc(C)cc2)S(=O)(=O)c2c(C)noc2C)cc1 | 0.1% | -0.1% | -4.8% | -4.5 | -24.1% | 6.5%
O=C(CC1S/C(=N/N=C/c2cccs2)NC1=O)Nc1ccccc1F (configuration not stated) | ? | 0.7% | -22.7% | 1.6 | -13.7% | 8.91µM*
CCc1ccc(/C=C\C(=O)N2CCc3ccccc3C2)cc1 | ? | 11.6% | ? | 8.3 | ? | 10µM*
CCc1ccc(-n2nc(C)c3c(C)cc(=O)n(CC(=O)Nc4ccc(C)c(F)c4)c32)cc1 | / | / | / | / | 0.0% | /
Cc1nccc(-c2cccc(NC(=O)c3ccccc3Cl)c2)n1 | ? | 8.9% | -2.3% | 6.8 | -43.2% | 13.8%
O=C(Nc1ccc(Cl)cc1)N(Cc1cccs1)Cc1cccs1 | ? | -21.4% | 12.1% | -11.1 | -48.2% | ?
Cc1noc(C)c1CSCC(=O)Nc1cc(C(F)(F)F)ccc1N1CCOCC1 | -20.2% | -3.3% | / | -18.8 | -28.1% | /
COC(=O)c1cc(OC)c(OC)cc1NC(=S)NC(=O)c1ccco1 | 7.5% | ? | -23.9% | -1.3 | -2.1% | 8.91µM*
Cc1onc(-c2c(F)cccc2Cl)c1C(=O)OCC(=O)c1c[nH]c2ccccc12 | 23.1µM* | 0.8% | ? | 34.5 | -63.0% | ?
Cc1ccccc1C(=O)Nc1cccc(-c2ccc(N3CCOCC3)nn2)c1 | ? | 9.8% | / | -10.3 | 14.1µM* | /
CCOC(=O)C1=C(C)NC(C)=C(C(=O)OCC)C1C(=O)OCC(=O)NCc1ccco1 | 10.3µM* | -5.2% | / | 14.2 | -39.4% | /
COc1cccc2c(=O)c3ccccc3oc12 | ? | 7.8% | 1.0% | 8.4 | ? | -11.1%
Cc1onc(-c2ccccc2)c1C(=O)Nc1ccc(-c2nnc3n2CCCCC3)cc1 | -15.6% | -6.1% | -12.3% | 36.8 | 2.6% | ?
Cc1nc2nc(C)c(CCC(=O)N3CCN(c4ccccn4)CC3)c(C)n2n1 | 0.1% | ? | -3.2% | 1.9 | -0.3% | 18.5%
Cc1ccc(C)c(N2CCN(CC(=O)Nc3ccc([N+](=O)[O-])cc3C(=O)Nc3ccccc3F)CC2)c1 | ? | -2.0% | -0.6% | 17.7 | -47.0% | 26.5%
CCn1nccc1C(=O)Nc1ccc(Cl)cc1Cl | ? | 7.0% | ? | 4.8 | 10µM* | 42.6%
Cc1ccc2[nH]c(=O)c(C3C(C#N)=C(N)Oc4c3ccc3cccnc43)cc2c1 (configuration not stated) | ? | 6.0% | -0.8% | 16.4 | -85.1% | -5.6%
O=C(Nc1ccc(N2CCCCC2)cc1)c1ccccc1 | ? | 8.2% | ? | ? | -3.1% | 3.55µM*
SMILES | ELG1 DNA repair | p53 reactivation | VP16 counter | Giardia kill | BRCA1 expr act | RORgamma inh
Cc1cccc(N2CN(Cc3cccnc3)CNC2=S)c1C | 5.7% | 2.6% | -6.7% | 1.3 | -22.6% | -21.1%
CCOC(=O)Cc1csc(NC(=O)c2cccs2)n1 | ? | ? | 1.5% | -13.2 | 33.9% | 9.9%
COc1cccc(COC(=O)C2CCN(S(=O)(=O)c3ccc(C)cc3C)CC2)c1OC | -13.0% | 2.0% | / | 2.0 | -1.8% | /
CC1CCCC(NC(=O)C2N(CCCN3CCCC3)C(=O)C3C(C(=O)Nc4ccc(Cl)cc4)C4C=CC32O4)C1C (configuration not stated) | -7.8% | -5.1% | 15.6% | -26.6 | -16.5% | -19.6%
CCOc1ccc(/C=N/NC(=O)C2CC2)c(OCC)c1 | -3.9% | 14.8% | -2.7% | 18.6 | -21.1% | -43.0%
COc1cccc(C(=O)O/N=C(\N)c2ccncc2)c1 | ? | 2.2% | 3.9% | -17.4 | 10µM* | -15.1%
Cc1c[nH]c2cccc(OCC(O)CNC(C)(C)C)c12 (configuration not stated) | 19.4% | 4.9% | -11.0% | 0.9 | 4.4% | 1.41µM*
CCN(CC)CCNC(=O)c1ccc2c(c1NCCO)C(=O)c1ccccc1C2=O | 13µM* | 2.6% | -25.1% | -11.6 | -97.9% | ?
NCC1CC2c3ccccc3C1c1ccccc12 (configuration not stated) | -6.3% | -7.1% | -0.6% | -3.2 | -30.8% | 2.1%
Cc1ccc(NNC(=O)c2ccno2)c(C)c1 | 13µM* | 6.8% | -6.7% | -5.4 | -17.2% | -15.9%
Cc1ccc(NC(=O)c2cc(=O)c3ccccc3o2)cc1S(=O)(=O)N1CCCCC1 | 16.4µM* | -4.7% | -11.0% | 6.3 | -69.4% | 43.6%
O=C(O)CCCNC(=O)CC1S/C(=N/N=C/c2ccccc2O)NC1=O (configuration not stated) | -18.3% | -1.5% | -10.7% | -12.4 | 13.3% | -22.2%
CCOC(=O)CCCCC(=O)c1[nH]c(=O)[nH]c1CSc1nc(C)cc(C)n1 | -12.2% | -2.4% | 4.6% | -4.3 | 10.2% | -3.6%
NC(=O)CC(NC(=O)c1ccccc1)c1ccc(N2CCC(Cc3ccccc3)CC2)c([N+](=O)[O-])c1 (configuration not stated) | ? | 6.3% | 11.2µM* | 11.2 | -56.3% | ?
O=C(COc1ccccc1)Nc1nnc(-c2ccco2)o1 | -3.5% | -1.5% | ? | -9.1 | 15.5% | 15.8µM*
O=[N+]([O-])c1ccccc1/C=C/C=N/n1c(-c2ccccc2F)n[nH]c1=S | 0.0% | 7.1% | -3.5% | 1.5 | -28.6% | 14.1µM*
COc1cc(-n2c(C)nc3cc(C(=O)NCC4CCCO4)ccc32)cc(OC)c1OC (configuration not stated) | 26.2% | -3.4% | 6.9% | -0.5 | 0.6% | 9.4%
COCCCN1C(=O)c2ccc(C(=O)Nc3ccccc3Cl)cc2C1=O | -2.0% | 2.1% | -2.1% | 2.2 | -1.8% | 1.6%
